Sampled rows, rich in hits. Any-hit rate of the full collection: about 3.4%.
PLCg1 inh – PLC-gamma1 (human) inhibition, primary screen | P19174 | purified PLC-gamma1, fluorogenic substrate, fluorescence | inhibition, % at 12.2 µM | actives 0.84% (n = 370,000); in the data active = inhibition above about 9.5%
ADAM17 inh – inhibits human ADAM17. recombinant ADAM17, EDANS/DABCYL FRET peptide cleavage. AID 720648. actives 0.83% (n = 370,000). P78536. inhibition, % at 6.95 µM;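 active = inhibition above the mean of compounds lying between control limits plus 3 SD, set per campaign, cut at about 8.5% in these data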
ADAM10 inh – ADAM10 inhibition, QFRET primary screen; O14672; AID 720582; inhibition, % at 7 µM; recombinant ADAM10, EDANS/DABCYL FRET peptide cleavage, 3 h; actives 0.62% (n = 370,000);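 active = inhibition above a per-campaign cutoff equal to the mean of compounds falling between control-based bounds plus 3 SD, cut at about 20% in these data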
KLK7 zymogen act – proKLK7 (human) activation, primary screen. P49862. purified proKLK7, EDANS-DABCYL substrate fluorescence; 100% is mature enzyme control, 0% vehicle. activation, % at 7 µM. actives 0.9% (n = 370,000). AID 652039;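 active = activation above the mean of all tested compounds plus 3 SD, computed per campaign excluding outliers beyond control limits, cut at about 13% in these data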
sPLA2-III inh – Inhibits HGIII-sPLA2 liposome hydrolysis, primary screen; actives 0.56% (n = 370,000); QFRET BODIPY PC-A2 liposome hydrolysis, fluorescence; AID 743126; Q9NZ20; inhibition, % at 12.2 µM;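 active = inhibition above mean plus 3 SD of compounds lying within the high and low control bounds, cut at about 19% in these data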
Target sequence (Q9NZ20 whole entry, looked up): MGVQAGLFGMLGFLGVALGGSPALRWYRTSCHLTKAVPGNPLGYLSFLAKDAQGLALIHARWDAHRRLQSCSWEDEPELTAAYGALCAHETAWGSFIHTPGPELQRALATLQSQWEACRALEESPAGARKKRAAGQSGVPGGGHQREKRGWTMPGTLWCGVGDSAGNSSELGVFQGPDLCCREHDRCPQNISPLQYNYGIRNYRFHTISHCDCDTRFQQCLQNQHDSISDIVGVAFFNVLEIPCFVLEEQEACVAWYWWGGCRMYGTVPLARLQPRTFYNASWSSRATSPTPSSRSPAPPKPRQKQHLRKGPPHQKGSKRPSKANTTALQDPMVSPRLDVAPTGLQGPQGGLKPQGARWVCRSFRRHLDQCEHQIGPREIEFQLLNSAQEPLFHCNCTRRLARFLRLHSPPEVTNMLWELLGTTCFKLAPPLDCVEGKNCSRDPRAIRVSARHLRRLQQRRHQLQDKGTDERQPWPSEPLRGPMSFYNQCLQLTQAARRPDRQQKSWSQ
PLCb3 inh – inhibitors of human phospholipase C beta3; Q01970; Purified PLC-beta3, fluorogenic substrate, fluorescence; inhibition, % at 12.2 µM; actives 0.18% (n = 370,000); AID 720704; in the data active = inhibition above about 11%
ADAM10 confirm – confirmation of inhibitors of human ADAM10; inhibition, % at 6.95 µM; actives 1% (n = 2,100); shares compounds with ADAM10 inh; ADAM10 QFRET peptide cleavage, EDANS fluorescence;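 active = inhibition above about 20% chosen separately for each screening run, limit read from the data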
ADAM17 ctr – counter-screen for ADAM10 exosite inhibitors: inhibitors of human ADAM17; shares compounds with ADAM10 inh; ADAM17 QFRET peptide cleavage, EDANS fluorescence; inhibition, % at 6.95 µM; actives 0.5% (n = 2,100); AID 743214;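 active = mean triplicate inhibition above the solvent-only control wells' mean plus 3 SD, cut at about 12% in these data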
ADAM10 ctr – ADAM10 inhibition, counter-screen for ADAM17 exosite hits; inhibition, % at 6.95 µM; shares compounds with ADAM17 inh; recombinant ADAM10, EDANS/DABCYL FRET peptide cleavage, 3 h; actives 47% (n = 2,900);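 active = mean inhibition over the triplicate runs exceeds the activity threshold set in the earlier primary screen, cut at about 20% in these data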
ADAM17 confirm – human ADAM17 inhibition, confirmation | shares compounds with ADAM17 inh | recombinant ADAM17, EDANS/DABCYL QFRET peptide cleavage | inhibition, % at 6.95 µM | actives 65% (n = 2,900);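 active = mean inhibition across replicates above the hit cutoff set in the primary screen, cut at about 8.5% in these data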
hGIII sPLA2 conf – human GIII-sPLA2 inhibition, confirmation; shares compounds with sPLA2-III inh; recombinant hGIII-sPLA2, BODIPY PC-A2 QFRET fluorescence; inhibition, % at 12.2 µM; actives 34% (n = 2,000);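 active = mean inhibition across triplicates above the hit cutoff set in the earlier primary screen, cut at about 19% in these data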
535nm interf – optically interferes with 535nm fluorescence in sPLA2 counter-screen; shares compounds with sPLA2-III inh; BODIPY FL product fluorescence interference, QFRET; inhibition, % at 12.2 µM; actives 8.5% (n = 2,000);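 active = average inhibition above the solvent-only control mean plus 3 SD, cut at about 6% in these data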
BODIPY interf DR – 535nm optical interference dose response, HGIII-sPLA2 counter-screen; shares compounds with sPLA2-III inh; BODIPY FL product fluorescence interference, cell-free; IC50, µM; 240 tested, under 10 active;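 active = IC50 at or below 10 µM; inactive = IC50 above 10 µM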
Hits are given with their value.

CCN(CC)S(=O)(=O)c1ccc(C)c(NC(=S)NNC(=O)C2CC2)c1 was read as PLCg1 inh inactive, ADAM17 inh 9.7, ADAM10 inh 24, KLK7 zymogen act inactive, sPLA2-III inh 20, PLCb3 inh inactive, ADAM10 confirm inactive, ADAM17 ctr inactive, ADAM10 ctr inactive, ADAM17 confirm inactive, hGIII sPLA2 conf 23 and 535nm interf inactive.
Cc1cc(C)c(O)c(-c2n[nH]c3c2C(c2cccc(O)c2)N(Cc2ccco2)C3=O)c1 (configuration not stated) was read as PLCg1 inh inactive, ADAM17 inh 21, ADAM10 inh 37, KLK7 zymogen act inactive, sPLA2-III inh 24, PLCb3 inh inactive, ADAM10 confirm inactive, ADAM17 ctr inactive, ADAM10 ctr 48, ADAM17 confirm 23, hGIII sPLA2 conf inactive and 535nm interf inactive.
For Cc1[nH]c(N=Nc2ccccc2)nc1N=Nc1ccccc1 the results were PLCg1 inh inactive, ADAM17 inh inactive, ADAM10 inh 21, KLK7 zymogen act inactive, sPLA2-III inh 25, PLCb3 inh inactive, ADAM10 confirm inactive, ADAM17 ctr inactive, hGIII sPLA2 conf inactive and 535nm interf 9.0.
`CCN(C(=O)C1CCCN1S(=O)(=O)c1cccc2nsnc12)c1ccccc1` (configuration not stated) gave PLCg1 inh inactive, ADAM17 inh inactive, ADAM10 inh inactive, KLK7 zymogen act inactive, sPLA2-III inh inactive and PLCb3 inh inactive.
CCCCOc1ccccc1C(=O)NNC(=S)NC(=O)c1ccccc1[N+](=O)[O-] was read as PLCg1 inh inactive, ADAM17 inh inactive, ADAM10 inh 27, KLK7 zymogen act inactive, sPLA2-III inh 43, PLCb3 inh inactive, ADAM10 confirm inactive, ADAM17 ctr inactive, hGIII sPLA2 conf 48, 535nm interf inactive and BODIPY interf DR inactive.
COc1ccc2c(c1)C1C=CCC1C(c1cc3c(cc1Br)OCO3)N2 (configuration not stated) was read as PLCg1 inh inactive, ADAM17 inh 9.1, ADAM10 inh 22, KLK7 zymogen act inactive, sPLA2-III inh 20, PLCb3 inh inactive, ADAM10 confirm inactive, ADAM17 ctr inactive, ADAM10 ctr inactive, ADAM17 confirm inactive, hGIII sPLA2 conf 34 and 535nm interf 8.9.
CCC[C@H]1[C@@H](OC(=O)NCc2ccc(C)cc2)CC[C@@]23CCCN2C(=O)CCC[C@@H]13 was read as PLCg1 inh inactive, ADAM17 inh inactive, ADAM10 inh inactive, sPLA2-III inh inactive and PLCb3 inh inactive.
`Cc1ccc(S(=O)(=O)N(C)C)cc1NC(=S)NNC(=O)C1CC1` gave PLCg1 inh inactive, ADAM17 inh inactive, ADAM10 inh 20, KLK7 zymogen act inactive, sPLA2-III inh 30, PLCb3 inh inactive, ADAM10 confirm inactive, ADAM17 ctr inactive, hGIII sPLA2 conf inactive and 535nm interf inactive.
Screening O=C(c1ccccc1O)N1N=C(C(F)(F)F)CC1(O)c1ccc([N+](=O)[O-])cc1 (configuration not stated) returned PLCg1 inh inactive, ADAM17 inh inactive, ADAM10 inh 27, KLK7 zymogen act inactive, sPLA2-III inh 21, PLCb3 inh inactive, ADAM10 confirm inactive, ADAM17 ctr inactive, hGIII sPLA2 conf inactive and 535nm interf inactive.
`Cc1ccccc1C(=O)N[C@@H](Cc1cccnc1)C(=O)N1CCC[C@H]1C(=O)NC1CCCC1` gave PLCg1 inh inactive, ADAM17 inh inactive, ADAM10 inh inactive, KLK7 zymogen act inactive, sPLA2-III inh inactive and PLCb3 inh inactive.
For CC(C)C[C@H]1COc2cc(Br)ccc2S(=O)(=O)N1Cc1cn(Cc2ccco2)nn1 the results were PLCg1 inh inactive, ADAM17 inh inactive, ADAM10 inh inactive, KLK7 zymogen act inactive, sPLA2-III inh inactive and PLCb3 inh inactive.
`COc1ccccc1N(C)S(=O)(=O)c1ccc(C(=O)NNC(=O)c2ccccc2O)cc1` gave PLCg1 inh inactive, ADAM17 inh 9.0, ADAM10 inh 22, KLK7 zymogen act inactive, sPLA2-III inh 20, PLCb3 inh inactive, ADAM10 confirm inactive, ADAM17 ctr inactive, ADAM10 ctr inactive, ADAM17 confirm 12, hGIII sPLA2 conf inactive and 535nm interf inactive.
Screening N#CCSc1nc(-c2ccccc2)cs1 returned PLCg1 inh inactive, ADAM17 inh inactive, ADAM10 inh inactive, KLK7 zymogen act inactive, sPLA2-III inh inactive and PLCb3 inh inactive.
`COCO[C@@H]1CC(CO)=C[C@H]2OCO[C@H]21` gave PLCg1 inh inactive, ADAM17 inh inactive, ADAM10 inh inactive, sPLA2-III inh inactive and PLCb3 inh inactive.
For Cc1cc(-c2n[nH]c(=S)n2/N=C/c2ccccc2[N+](=O)[O-])n[nH]1 the results were PLCg1 inh inactive, ADAM17 inh 11, ADAM10 inh 21, KLK7 zymogen act inactive, sPLA2-III inh inactive, PLCb3 inh inactive, ADAM10 confirm inactive, ADAM17 ctr inactive, ADAM10 ctr inactive and ADAM17 confirm inactive.
For CCN(c1ccccc1)S(=O)(=O)c1cc(C(=O)OC(C)C(=O)Nc2ccc3c(c2)OCCO3)ccc1C (configuration not stated) the results were PLCg1 inh inactive, ADAM17 inh 15.1, ADAM10 inh 27.5, KLK7 zymogen act inactive, sPLA2-III inh inactive, PLCb3 inh inactive, ADAM10 confirm inactive, ADAM17 ctr inactive, ADAM10 ctr inactive and ADAM17 confirm 13.1.
S=C(Nc1ccccc1I)OC1CCC12CCC(c1ccccc1)CC2 (configuration not stated) was read as PLCg1 inh inactive, ADAM17 inh inactive, ADAM10 inh inactive, sPLA2-III inh inactive and PLCb3 inh inactive.
For Cn1c(-c2cc3c(C(F)(F)F)nn(C)c3s2)n[nH]c1=S the results were PLCg1 inh inactive, ADAM17 inh inactive, ADAM10 inh inactive, KLK7 zymogen act inactive, sPLA2-III inh inactive and PLCb3 inh inactive.
